# In all, about 310,000 compounds went through this assay and about 14,000 (4.5%) showed an effect of 50% or more. The effect is printed as a negative number. Many of the other results were omitted from the sample, so strong results are more common in it than they were.
# Molecular target: human ether-à-go-go-related gene (hERG) potassium channel (human, UniProt Q12809)
# Test: primary screen, population patch clamp on CHO cells stably expressing hERG; higher = less effect of the substance
# 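Note: peak tail current of the secondary pulse compared with the same well before compound.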
# Chain of human ether-à-go-go-related gene (hERG) potassium channel (Q12809 whole entry, looked up): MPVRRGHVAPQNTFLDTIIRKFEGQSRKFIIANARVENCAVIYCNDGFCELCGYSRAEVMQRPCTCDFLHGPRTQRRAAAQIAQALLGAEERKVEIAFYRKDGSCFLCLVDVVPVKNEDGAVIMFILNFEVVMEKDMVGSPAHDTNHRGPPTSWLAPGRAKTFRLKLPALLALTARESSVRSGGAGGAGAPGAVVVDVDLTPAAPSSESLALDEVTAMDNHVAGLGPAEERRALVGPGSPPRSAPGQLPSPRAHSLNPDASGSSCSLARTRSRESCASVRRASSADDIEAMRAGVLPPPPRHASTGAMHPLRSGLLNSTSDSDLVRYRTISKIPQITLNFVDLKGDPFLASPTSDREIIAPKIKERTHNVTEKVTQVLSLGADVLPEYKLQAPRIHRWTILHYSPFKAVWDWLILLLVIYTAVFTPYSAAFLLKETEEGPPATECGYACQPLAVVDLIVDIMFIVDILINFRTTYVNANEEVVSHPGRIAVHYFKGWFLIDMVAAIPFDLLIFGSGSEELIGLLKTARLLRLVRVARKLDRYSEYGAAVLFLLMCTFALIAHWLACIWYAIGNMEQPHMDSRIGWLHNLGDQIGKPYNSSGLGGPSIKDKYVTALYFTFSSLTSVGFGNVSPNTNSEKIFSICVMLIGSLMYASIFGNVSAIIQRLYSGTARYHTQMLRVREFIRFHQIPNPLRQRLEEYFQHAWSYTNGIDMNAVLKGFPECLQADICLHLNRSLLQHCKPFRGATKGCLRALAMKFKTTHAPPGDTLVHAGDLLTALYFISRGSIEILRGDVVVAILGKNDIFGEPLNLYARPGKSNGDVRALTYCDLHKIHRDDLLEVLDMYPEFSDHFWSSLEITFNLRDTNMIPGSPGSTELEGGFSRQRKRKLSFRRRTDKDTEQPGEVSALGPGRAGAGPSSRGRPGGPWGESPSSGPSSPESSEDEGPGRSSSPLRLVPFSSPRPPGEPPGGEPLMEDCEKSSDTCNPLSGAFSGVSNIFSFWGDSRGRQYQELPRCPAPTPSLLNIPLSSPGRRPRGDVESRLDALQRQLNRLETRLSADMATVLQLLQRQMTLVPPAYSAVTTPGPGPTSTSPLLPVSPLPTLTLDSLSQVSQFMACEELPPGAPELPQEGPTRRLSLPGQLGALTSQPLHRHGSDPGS
row,Compound,"hERG current change (%, negative = inhibition) at 10uM"
1,Cn1c(-c2ccccc2)cnc1NCc1ccccc1,-21.3%
2,COc1ccccc1C(CNC(=O)c1cccc(NS(=O)(=O)c2ccc(C)c(F)c2)c1)N1CCCC1 (stereo not shown),-40.9%
3,CCOC(=O)C1(CCCc2ccccc2)CCN(Cc2nccn2CC)CC1,-74%
4,C/C=C(\C)C(=O)NCCN1C2=NC[C@H](C(C)C)N2C[C@@H]1Cc1ccc(OC)cc1,-86.6%
5,CCOc1ccc(C(=O)Nc2c(C(N)=O)oc3ccccc23)cc1,11.9%
6,O=C(NCCO)C(=O)NCC1OCCCN1S(=O)(=O)c1cc(F)ccc1F (stereo not shown),13.6%
7,Cc1ccc(OCC(O)Cn2c(=N)n(CCN3CCCCC3)c3ccccc32)cc1.Cl (stereo not shown),-72.9%
8,COc1ccccc1NC1=NC(C)(C)N=C(N)N1,23.2%
9,O=C(CSc1nc(=O)n2ccccc2n1)N1N=C(c2cccs2)CC1c1ccc(F)cc1 (stereo not shown),-52.2%
10,Cc1noc(C)c1S(=O)(=O)N(CC(=O)N1CCn2c1nc1ccccc12)c1ccc(C(C)C)cc1,-14.9%
11,O=C1c2ccccc2C(=O)N1CCCCSc1nnnn1-c1ccccc1,-51.7%
12,CN1CCN(c2ccc(NC(=O)c3cccc(OCc4ccccc4)c3)cc2)CC1,-8.95%
13,O=C(COC(=O)/C=C/c1ccccc1Cl)NC1CCCC1,14.6%
14,CCN(CC)CCn1c2c(c(SCC(=O)NCc3ccccc3)nc1=O)CCC2,-38.7%
15,COCCn1nnnc1C(c1ccc2ncccc2c1)N1CCN(c2ccccc2F)CC1 (stereo not shown),-19.4%
16,COc1cc(NC(=S)NC2CC2)c(OC)cc1Cl,-1.86%
17,N#CC[N+]1(CCCNP2(=O)C=C(c3ccccc3)OC(c3ccccc3)=C2)CCOCC1.[Cl-],-63.5%
18,COc1ccc(Nc2nnc(Cc3ccncc3)c3ccccc23)c(OC)c1,-72.7%
19,COc1cccc(SCC(=O)N2CCN(c3ccccc3)CC2)c1,-1.23%
20,COCCOC(=O)C1=C(C)N=C2SCCC(=O)N2C1c1cccs1 (stereo not shown),13.8%
21,O=C(CSc1nc2ccccc2c(=O)n1Cc1ccco1)NCCN1C(=O)CSC1=O,-61.4%
22,CCOC(=O)c1ccc(NC(=O)CCc2nc(-c3cccc(C)c3)no2)cc1,7.13%
23,COc1cc(/C=N/NC(=O)CCN2CCCCC2)ccc1O,-12%
24,CSc1ccccc1NC(=O)CN(C1CCCCC1)S(C)(=O)=O,-1.49%

row,Compound,"hERG current change (%, negative = inhibition) at 10uM"
1,COc1ccc(S(=O)(=O)NCc2ccco2)cc1-c1nnc2c3ccccc3c(C)nn12,-50.3%
2,CCN(CC)C(=O)CSc1nnc(-c2cccs2)n1Cc1ccco1,-11%
3,C#CCNC(=O)C1=C[C@H](c2ccc(C(F)(F)F)cc2)C[C@H](OCCCCO)O1,-6.12%
4,C(=N\Nc1nncc2ccccc12)/c1ccccc1,1.52%
5,COc1ccc(S(=O)(=O)N(CCC(=O)O)Cc2ccccc2)cc1,13.7%
6,Cc1cc(C)n(-c2cc(N3CCN(S(=O)(=O)c4ccc(Br)cc4)CC3)ccc2[N+](=O)[O-])n1,-21.3%
7,COc1ccc(CN(C(=O)c2cccs2)c2nccs2)cc1OC,-10.9%
8,CC(C)n1c(SCc2ccc(Cl)cc2)nc2c1c(=O)[nH]c(=O)n2C,18.5%
9,COc1ccc(-c2cn(CC3CCCCC3)nn2)cc1,15.3%
10,CCOC(=O)C1(CCOc2ccccc2)CCN(Cc2cnc(C)s2)CC1,-62.4%
11,Cc1ccc(N(C(=O)c2ccc3c(c2)OCO3)C2C=CS(=O)(=O)C2)cc1 (stereo not shown),-29.7%
12,COc1ccc(CN(C)C(C)C(=O)Nc2cccc3ccccc23)cc1 (stereo not shown),-14.1%
13,Cc1nnc(NC(=O)C2=COCCO2)s1,7.13%
14,Cc1ccc(-c2nn3c(C)nnc3s2)cc1NC(=O)COc1ccc(Cl)cc1,-70.6%
15,COc1ccc(OC)c(Nc2cc(C)c3ccccc3n2)c1,2%
16,COc1ccc(Nc2nc(Nc3ccc(OC)cc3OC)nc(N3CCN(C)CC3)n2)c(OC)c1,-22.6%
17,CCOC(=O)c1cc2nc(-c3ccccc3)cc(C)n2n1,5.61%
18,O=C(c1ccc(F)cc1)C1CCN(C(=O)c2ccc(F)cc2)CC1,-22.7%
19,Cc1ccccc1Nc1nnc(C)c(=O)[nH]1,-11.3%
20,COc1ccc(NC(=O)c2ccccc2Oc2ccccc2)c(OC)c1,1.42%
21,COc1ccc(C(=O)c2nc3ccccc3n2C(C)C)cc1OC,-16.5%
22,COc1ccccc1OCCNC(=O)C1CC(=O)N(Cc2ccccc2)C1 (stereo not shown),-10.2%
23,CCOc1cc(CNC(C)(C)C)ccc1OCC(=O)Nc1cccc(C(F)(F)F)c1.Cl,-13.7%
24,CCOc1ccc(CNc2nc3ccccc3n2C)cc1,-31.4%

row,Compound,"hERG current change (%, negative = inhibition) at 10uM"
1,COc1ccc(S(=O)(=O)Nc2ccccc2-c2nnn(CC(=O)Nc3ccccc3OC)n2)cc1,5.49%
2,COc1cc(S(=O)(=O)NCc2ccncc2)c(OC)cc1Cl,6.57%
3,O=C(Nc1nc2ccccc2[nH]1)c1ccc(F)c(S(=O)(=O)N2CCOCC2)c1,-50.3%
4,COc1ccc(CC(C)N2CCN(c3ccccc3OC)CC2)cc1OC (stereo not shown),-62.1%
5,C[NH+](C)CCCN1c2ccccc2Sc2ccc(Cl)cc21.[Cl-],-65.3%
6,Cl.OCCN1CCN(CC(O)COc2ccc(-c3ccccc3)cc2)CC1 (stereo not shown),-45.9%
7,O=C(C1CC1)N1CCc2cc(Br)cc(S(=O)(=O)NCc3ccc4c(c3)OCO4)c21,-64.8%
8,O=C1CCCc2c1nc(-c1ccco1)n2O,12.1%
9,COC(=O)c1sc(N)c(C(=O)OC)c1CSc1nnc(-c2ccccc2Cl)n1C,-24.5%
10,COc1ccc(OCc2cc(C(=O)N3CCN(CC(=O)N(C)C)CC3)no2)c(Cl)c1,-13.4%
11,COc1ccc(Cl)cc1NC(=O)CCN1CCN(c2ccccc2C)CC1,6.79%
12,O=C(CCN1CCCCC1)Nc1ccc(Cl)cc1C(=O)c1ccccc1,-72.6%
13,COc1ccc(C(CC(=O)Nc2cc([N+](=O)[O-])ccc2OC)c2ccccc2)cc1 (stereo not shown),8.82%
14,Cc1cccc(NC(=S)NC(C)C(c2ccccc2)N2CCN(C)CC2)c1C (stereo not shown),-50%
15,COc1ccccc1N1CCN(CC(O)c2ccccc2)CC1 (stereo not shown),-8.46%
16,Cc1cc(C)cc(NC(=O)CCC(=O)Nc2cc(C)on2)c1,8.01%
17,Cc1ccc(CS(=O)Cc2ccc(C(=O)NCCc3ccccc3)o2)cc1 (stereo not shown),-7.62%
18,O=c1c(C=NCc2cccs2)c(O)n(C2CCCCC2)c(=O)n1C1CCCCC1,8.72%
19,CCN(CC)c1ccc2c(c1)oc(=O)c1c(Cl)cc(=O)oc12,14.8%
20,COCCn1c(COc2ccc(C)cc2)nc2ccccc21,-11.9%
21,CN(C)c1ccc(/C=C(\NC(=O)c2ccccc2)C(=O)NCCN2CCOCC2)cc1,-19.9%
22,Cc1cc(C(=O)Nc2nnc(C3CCCCC3)s2)cs1,-5.46%
23,CN(Cc1nc(-c2cnccn2)no1)Cc1cccc2ccccc12,-2.31%
24,COc1ccc(/C=N/n2cnc3c([nH]c4ccccc43)c2=O)cc1CO,11.2%

row,Compound,"hERG current change (%, negative = inhibition) at 10uM"
1,CN(CC(=O)Nc1ccc(S(=O)(=O)N2CCCC2)cc1)Cc1ccc(Cl)c(Cl)c1,0.187%
2,Cc1cc(C)n2c(Br)c(CN3CC4CC(C3)c3cccc(=O)n3C4)nc2n1 (stereo not shown),0.651%
3,CC(=O)Nc1ccc(-c2cc(C(=O)O)c3ccccc3n2)cc1,17.2%
4,C#CCNC(=O)C1=C[C@@H](c2ccc(C#C)cc2)C[C@@H](OCCCCO)O1,-3.88%
5,COc1ccc(/C=N\NC(=O)CCN2CCN(c3ccccc3)CC2)cc1OC,-56.9%
6,O=C(Nc1ccccc1OC(F)F)c1oc2ccccc2c1COc1ccccc1,0.283%
7,COc1ccc(C(=O)Cn2nc(CNc3ccc(Br)cc3)[n+]3c2CCCCC3)cc1.[Br-],15.4%
8,COc1ccc(CCNc2ccc(C(CC(N)=O)NC(=O)Cc3ccc(Br)cc3)cc2[N+](=O)[O-])cc1 (stereo not shown),4.07%
9,COc1cc(CN2CCc3ccc(NC(=O)CCc4ccccc4OC)cc3C2)ccc1O,-37.3%
10,Cc1nc2ccccc2c2oc(C(=O)N3CCC(N4CCCCC4)CC3)cc12,-38.8%
11,CN1[C@@H]2CC[C@H]1CC(OC1c3ccccc3CCc3ccccc31)C2.O=C(O)CC(O)(CC(=O)O)C(=O)O (stereo partly shown),-42.6%
12,CC(=O)c1cccc(NC(=O)NCc2ccco2)c1,-2.14%
13,Cc1ccc(C(CCN)c2ccco2)cc1 (stereo not shown),-2.63%
14,O=C(Nc1cccnc1)c1cccc(-c2cc3ccccc3oc2=O)c1,14.5%
15,COc1ccccc1C(=O)OCC(=O)Nc1ccc(OC(F)F)cc1,-32.2%
16,CCOc1ccccc1CNCCNC(=O)c1nonc1N.Cl,-13.5%
17,CNC(=O)CCCN1C(=O)c2ccccc2Sc2ncccc21,23.9%
18,C/C(=N\O)c1c(O)cc(-c2ccccc2)n(-c2ccccc2)c1=O,8.56%
19,N#CCCn1cc(C(=O)Nc2ccc(C(=O)O)cc2)c(-c2cc3ccccc3o2)n1,10.7%
20,CN(Cc1ccccc1)CC(O)COc1ccc(CNCc2cc3ccccc3s2)cc1 (stereo not shown),-25.7%
21,C/C(=N\NC(=O)Cc1ccc(Cl)c(Cl)c1)c1cccnc1,-12.9%
22,c1ccc2c(N3CCCCC3)nc(N3CCOCC3)nc2c1,-33.7%
